# Reference: PubChem BioAssay (Tox21)
# Several values for one entry are separate records, joined by “and”; a condition that tells them apart may be missing. Equal entries are not always repeated. Records with an inconclusive call do not appear. A call without a number means that no potency is given here. Some compounds were tested as several samples or in several runs, with calls that do not always agree. Activity calls are given as the source filed them. Calls follow the shape of the dose curve; as a rule, active = well fitted curve in the direction sought with a large enough effect in the repeat runs; inconclusive = weak or mixed curves; inactive = no such curve, though single readings can be large; an effect the other way counts as inactive or inconclusive.
# Experiments:
# [1] = qHTS RealTime-Glo MT Cell Viability Assay in HepG2 cells - 40 hour (AID 1224870); also: nearly all actives have a fitted effect of over 50% in size
# In short: (§1)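 Real-time viability: cells seeded at 600 per well together with NanoLuc and cell-permeant prosubstrate, compounds added after 5 h incubation. Luminescence tracked at 0, 8, 16, 24, 32 and 40 h of exposure.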
# [2] = A CellTox Green Cytotoxicity Assay to monitor cytotoxicity in HEK293 cells - 40 hour (AID 1224871); also: nearly all actives have a fitted effect of over 45% in size; also: potency is read from the fitted curve at half-maximal effect
# In short: (§2)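 Each value comes from one timepoint of a single continuous run in which HEK293 cells with CellTox Green were exposed to compound for up to 40 h at 37 C, dye fluorescence rising with cell death.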
# [3] = qHTS RealTime-Glo MT Cell Viability Assay in HEK293 cells - 16 hour (AID 1224872); also: top concentration of the series differs between compounds; nearly all actives have a fitted effect of over 50% in size
# In short: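 HEK293 cells were seeded at 600 cells/well together with NanoLuc luciferase and cell-permeant prosubstrate, preincubated 5 h at 37 C/5% CO2, then given compound in DMSO by pintool. Luminescence from viable-cell prosubstrate reduction was read repeatedly over 40 h.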
# [4] = qHTS RealTime-Glo MT Cell Viability Assay in HepG2 cells - 8 hour (AID 1224873); also: nearly all actives have a fitted effect of over 55% in size
# In short: as §1
# [5] = A CellTox Green Cytotoxicity Assay to monitor cytotoxicity in HEK293 cells - 24 hour (AID 1224875); also: series mostly up to about 77 µM; nearly all actives have a fitted effect of over 45% in size
# In short: as §2
# [6] = A CellTox Green Cytotoxicity Assay to monitor cytotoxicity in HepG2 cells - 16 hour (AID 1224876); also: nearly all actives have a fitted effect of over 45% in size; also: potency is read from the fitted curve at half-maximal effect
# In short: (§3)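 Continuous culture of HepG2 cells with a membrane-impermeant DNA dye; rising fluorescence marks dead cells. Compound exposure lasted up to 40 h at 37 C, with reads every 8 h from 0 h.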
# [7] = qHTS RealTime-Glo MT Cell Viability Assay in HepG2 cells - 32 hour (AID 1224877); also: nearly all actives have a fitted effect of over 55% in size
# In short: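 HepG2 cells were seeded at 600 cells/well together with NanoLuc luciferase and a cell-permeant prosubstrate, preincubated 5 h at 37 C/5% CO2, then pin-dosed with compounds in DMSO. Nonlytic luminescence from viable cells was read at each time point.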
# [8] = A CellTox Green Cytotoxicity Assay to monitor cytotoxicity in HepG2 cells - 24 hour (AID 1224878); also: nearly all actives have a fitted effect of over 45% in size; also: potency is read from the fitted curve at half-maximal effect
# In short: as §3
# [9] = A CellTox Green Cytotoxicity Assay to monitor cytotoxicity in HepG2 cells - 40 hour (AID 1224879); also: nearly all actives have a fitted effect of over 40% in size; also: potency is read from the fitted curve at half-maximal effect
# In short: as §3
# [10] = qHTS RealTime-Glo MT Cell Viability Assay in HEK293 cells - 40 hour (AID 1224874); settings: RealTime-Glo luminescence; max response: stronger effect = lower value; also: nearly all actives have a fitted effect of over 50% in size
# In short: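 qHTS format; HEK293 cells with NanoLuc/prosubstrate reagent, 37 C/5% CO2 for 5 h pre-dosing; compounds 23 nL in DMSO; luminescence at each time point reflects viable cells.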
Structure (SMILES),outcome [1],Potency [2],outcome [3],outcome [4],Potency [5],Potency [6],outcome [7],Potency [8],Potency [9],max response [10]
CCSC(=O)N1CCCCCC1,inactive,inactive,inactive,inactive,inactive,inactive,inactive,inactive,inactive,
CNc1cnn(-c2cccc(C(F)(F)F)c2)c(=O)c1Cl,inactive,inactive,inactive,inactive,inactive,inactive,inactive,inactive,inactive,
O=S(=O)(O)OOS(=O)(=O)O,inactive,inactive,inactive,,inactive,inactive,inactive,inactive,inactive,2.97% (inactive) [middle of 4 runs]
COP(=S)(OC)SCN1C(=O)c2ccccc2C1=O,inactive,inactive,inactive,,inactive,inactive,inactive,inactive,inactive,11.4% (inactive) and 4.29% (inactive) and 1.87% (inactive)
N#CN=C(N)N,inactive,inactive,inactive,,inactive,inactive,inactive,inactive,inactive,1.89% (inactive) and 5.69% (inactive)
O=C(O)CCCc1ccc(N(CCCl)CCCl)cc1,inactive,inactive,inactive,inactive,inactive,inactive,inactive,inactive,inactive,
Cc1cccc(C)c1NC(=O)CN1CCCC1=O,inactive,inactive,inactive,inactive,inactive,inactive,inactive,inactive,inactive,
CCOc1ccc(N)cc1,inactive,inactive,inactive,inactive,inactive,inactive,inactive,inactive,inactive,
Cc1cc(O)ccc1Cl,inactive,inactive,inactive,,inactive,inactive,inactive,inactive,inactive,-0.728% (inactive) and -2.63% (inactive) and 0.546% (inactive)
ClCCOCCCl,inactive,inactive,inactive,inactive,inactive,inactive,inactive,inactive,inactive,
Cl[C@H]1OCCO[C@@H]1Cl,inactive,inactive,inactive,inactive,inactive,inactive,inactive,inactive,inactive,
CNC(=O)Oc1cccc2ccccc12,inactive,inactive,inactive,inactive,inactive,inactive,inactive,inactive,inactive,
Oc1c(Br)cc(Br)cc1Br,inactive,inactive,inactive,inactive,inactive,inactive,inactive,inactive,inactive,
C/C=C/c1ccc2c(c1)OCO2,inactive,inactive,inactive,inactive,inactive,inactive,inactive,inactive,inactive,
O=[N+]([O-])c1cc([As](=O)(O)O)ccc1O,inactive,inactive,inactive,inactive,inactive,inactive,inactive,inactive,inactive,
COc1nc(NC(C)C)nc(NC(C)C)n1,inactive,inactive,inactive,,inactive,inactive,inactive,inactive,inactive,-0.66% (inactive) and 0.377% (inactive)
O=C(O)c1cc(Oc2ccc(C(F)(F)F)cc2Cl)ccc1[N+](=O)[O-],inactive,inactive,inactive,,inactive,inactive,inactive,inactive,inactive,3.72% (inactive) [middle of 4 runs]
C=CC(=O)OCCCCCC(C)C,inactive,inactive,inactive,,inactive,inactive,inactive,inactive,inactive,
C=C(C)C(=O)OCC(CC)CCCC (stereo unspecified),inactive,inactive,inactive,,inactive,inactive,inactive,inactive,inactive,1.51% (inactive)
CCCCCCCCCCCCCCCCCC(=O)O,inactive,inactive,inactive,,inactive,inactive,inactive,inactive,inactive,
CCOC(=O)CC(SP(=O)(OC)OC)C(=O)OCC (stereo unspecified),inactive,inactive,inactive,,inactive,inactive,inactive,inactive,inactive,11.3% (inactive) and 26.8% (inactive)
Nc1ccc([As](=O)(O)O)cc1,inactive,inactive,inactive,,inactive,inactive,inactive,inactive,inactive,
Cc1ccccc1N,inactive,inactive,inactive,,inactive,inactive,inactive,inactive,inactive,
[N-]=[N+]=CC(=O)OC[C@H](N)C(=O)O,inactive,inactive,inactive,,inactive,27.5 µM (active) and inactive,inactive,24.5 µM (active) and inactive,43.6 µM (active) and inactive,8.97% (inactive) and 11.4% (inactive)

Structure (SMILES),outcome [1],Potency [2],outcome [3],outcome [4],Potency [5],Potency [6],outcome [7],Potency [8],Potency [9],max response [10]
COC(=O)Nc1cccc(OC(=O)Nc2cccc(C)c2)c1,inactive,inactive,inactive,,inactive,inactive,inactive,inactive,49 µM (active),
CN(C)C(=O)C(c1ccccc1)c1ccccc1,inactive,inactive,inactive,,inactive,inactive,inactive,inactive,inactive,1.04% (inactive) and -0.357% (inactive)
CN(C)NC(=O)CCC(=O)O,inactive,inactive,inactive,,inactive,inactive,inactive,inactive,inactive,
CC(=O)C1CCOC1=O (stereo unspecified),inactive,inactive,inactive,,inactive,inactive,inactive,inactive,inactive,3.16% (inactive) and 1.64% (inactive)
CN1C(=O)CCS(=O)(=O)C1c1ccc(Cl)cc1 (stereo unspecified),inactive,inactive,inactive,,inactive,inactive,inactive,inactive,inactive,
C[C@]12CC[C@H](O)CC1=CC[C@@H]1[C@@H]2CC[C@]2(C)C(=O)CC[C@@H]12,inactive,inactive and 43.6 µM (active),inactive,,inactive,inactive,inactive,inactive,49 µM (active) and inactive,-15.5% (inactive)
CC12CC1(C)C(=O)N(c1cc(Cl)cc(Cl)c1)C2=O (stereo unspecified),inactive,inactive,inactive,,inactive,inactive,inactive,inactive,inactive,1.77% (inactive) and 7.9% (inactive)
CC[N+](=O)[O-],inactive,inactive,inactive,,inactive,inactive,inactive,inactive,inactive,
CNC(=O)O/N=C/C(C)(C)S(C)=O (stereo unspecified),inactive,inactive,inactive,,inactive,inactive,inactive,inactive,inactive,16.8% (inactive) and -17.7% (inactive)
O=C(O)COc1ccccc1,inactive,inactive,inactive,,inactive,inactive,inactive,inactive,inactive,
O=[N+]([O-])c1ccc(Cl)c(Cl)c1,inactive,inactive,inactive,,inactive,inactive,inactive,inactive,inactive,-5.48% (inactive) and 3.8% (inactive)
Nc1cccc(Cl)c1,inactive,inactive,inactive,,inactive,inactive,inactive,inactive,inactive,
C=CCN=C=S,inactive,inactive,inactive,,inactive,inactive,inactive,inactive,inactive,17.8% (inactive) and 1.95% (inactive)
CN(C)C(=O)Cl,inactive,inactive,inactive,,inactive,inactive,inactive,inactive,inactive,1.46% (inactive) and 5.01% (inactive)
N#Cc1ccccn1,inactive,inactive,inactive,,inactive,inactive,inactive,inactive,inactive,
CN(C)C(=O)Nc1cccc(C(F)(F)F)c1,inactive,inactive,inactive,,inactive,inactive,inactive,inactive,inactive,-22.8% (inactive) and -6.94% (inactive)
CNC(=O)O/N=C/C(C)(C)S(C)(=O)=O,inactive,inactive,inactive,,inactive,inactive,inactive,inactive,inactive,
Nc1ccc(N)cc1,inactive,inactive,inactive,,inactive,inactive,inactive,inactive,inactive,13.6% (inactive) and -13% (inactive)
Oc1ccc(Cl)cc1,inactive,inactive,inactive,,inactive,inactive,inactive,inactive,inactive,3.34% (inactive) and 1.68% (inactive) and 3.82% (inactive)
N#Cc1cccc(C#N)c1,inactive,inactive,inactive,,inactive,inactive,inactive,inactive,inactive,
COc1cc(-c2ccc(N)c(OC)c2)ccc1N,inactive,inactive,inactive,,inactive,inactive,inactive,inactive,inactive,
O=[N+]([O-])c1ccc(Cl)cc1,inactive,inactive,inactive,,inactive,inactive,inactive,inactive,inactive,
OCCCCO,inactive,inactive,inactive,,inactive,inactive,inactive,inactive,inactive,2.32% (inactive) and 1.82% (inactive)
Clc1cnc(Oc2ccc(Oc3ncc(Cl)cc3Cl)cc2)c(Cl)c1,inactive,24.5 µM (active),inactive,,,inactive,inactive,inactive,inactive,-4.51% (inactive) and -10.8% (inactive)
